# PubChem BioAssay (NCATS)
# Inconclusive results are not listed. Entries that show only a call come without a potency. The source made the active and inactive calls. Unless noted, calls come from the whole dose curve; as a rule, active = well fitted curve in the direction sought with a large enough effect; inconclusive = small, poorly fitted or top-dose-only effect, or another doubt; inactive = no such curve, though single readings can be large; an effect the other way counts as inactive or inconclusive. Positions of bridges follow the written chain, without caps; N, C: chain ends. Non-standard residues stand in square brackets, D forms with d. Residues, ends and D or L forms follow the SMILES beside them. ξ: configuration not given here. *: point of attachment. ξDab(CH2SO3H) = NC(CCNCS(=O)(=O)O)C(=O)O; Octanoyl(6-Me) = CCC(C)CCCCC(=O)*; Dab = NCC[CH](N)C(=O)O
# Columns and labels:
# [1] = biological target: Furin (Homo sapiens) (UniProt P09958); assay: Furin counterscreen qHTS for Zika virus inhibitors (AID 1347149);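 note: purified recombinant full-length human furin enzyme at 5 nM; fluorescence gain from furin cutting a BOC-RVRR-AMC peptide substrate over 15 min; top concentration of the series differs between compounds; nearly all actives have a fitted effect of over 70% in size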
# Procedure, shortened: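 Fluorogenic cleavage of BOC-RVRR-AMC (2 microM final, Km ~15 µM) was monitored (ex 340, em 450 nm) at 37C after 15 min RT preincubation of 5 nM furin with compounds in HEPES pH 7.0 buffer with CaCl2 and Triton X-100. Percent inhibition was fitted to a 4-parameter Hill curve.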
# [2] = Tertiary RLuc qRT-PCR qHTS assay for Zika virus inhibitors (AID 1347169); note: nearly all actives have a fitted effect of over 55% in size; note: potency is the fitted concentration of half-maximal effect; for activity change, negative = inhibition: top concentration of the series differs between compounds
# Procedure, shortened: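 Vero cells (1,000 per well) plated overnight at 37 degrees C, treated with compound in DMSO, then infected with recombinant ZIKV-RLuc (Cambodian) at MOI 1-2 for 48-72 hrs. Live-cell Renilla luciferase substrate added; luminescence read after 1-1.5 hrs.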
# [3] = tested on: Zika virus NS2B-NS3 protease (unlinked complex); assay: Confirmatory screen GU AMC qHTS for Zika virus inhibitors (AID 1347153); note: nearly all actives have a fitted effect of over 70% in size;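 for potency: enzyme at 25 nM with substrate at 10 µM below its Km of 18.3 µM; potency is the fitted concentration of half-maximal effect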
# Procedure, shortened: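 Noncovalent NS2B hydrophilic domain/NS3 protease complex (25 nM) in 10 mM Tris-HCl pH 8.0, 0.01% Tween 20 was preincubated 15 min at room temperature with compounds. Then 10 µM AMC substrate (Km 18.3 µM) was added; fluorescence was read over 15 min and fitted to a 4-parameter Hill equation.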
# [4] = tested on: Zika virus NS2B-NS3 protease; assay: Primary screen GU AMC qHTS for Zika virus inhibitors (AID 1347154); note: potency is the fitted concentration of half-maximal effect; nearly all actives have a fitted effect of over 70% in size
# Procedure, shortened: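 Unlinked Zika NS2B hydrophilic domain/NS3 protease domain noncovalent complex (25 nM final) in 10 mM Tris-HCl pH 8.0, 0.01% Tween 20, with AMC peptide substrate. Fluorescence (ex 340, em 450 nm) change over 15 min, room temperature; percent inhibition fitted to 4-parameter Hill equation.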
# [5] = Vero cells viability qHTS for Zika virus inhibitors (AID 1347167)
# Procedure, shortened: (§1)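 Counter-screen for cytotoxicity of hits from NS2B-NS3 protease qHTS. Overnight-attached cells (2.5 x 10^5 cells/mL, DMEM/4% FBS) were dosed in titration, incubated 24 to 48 hours, then assayed by CellTiter Glo.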
# [6] = HepG2 cells viability qHTS for Zika virus inhibitors (AID 1347168)
# Procedure, shortened: as §1
# [7] = Primary qHTS for small molecule stabilizers of the endoplasmic reticulum resident proteome: Secreted ER Calcium Modulated Protein (SERCaMP) assay (AID 1508630)
# Procedure, shortened: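 GLuc-SERCaMP-expressing SH-SY5Y cells, pretreated 16 h with compound, are challenged with thapsigargin to empty ER calcium stores; after 4 h, coelenterazine is added directly to the medium and luminescence is imaged.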
# [8] = biological target: Cytochrome P450 3A4 (Homo sapiens) (UniProt P08684); assay: qHTS Assay for Inhibitors and Substrates of Cytochrome P450 3A4 (AID 884); note: nearly all actives have a fitted effect of over 50% in size; note: potency is the fitted concentration of half-maximal effect
# Procedure, shortened: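 20 nM human CYP3A4 with 25 uM Luciferin-PPXE (at KM) in 200 mM KPO4, preincubated 10 min with compound; NADPH regeneration started a 60 min RT reaction. Luciferin detected by luminescence, normalized to 57 uM ketoconazole as full inhibition.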
# [9] = biological target: Cytochrome P450 3A4 (Homo sapiens) (UniProt P08684); assay: qHTS Assay for Activators of Cytochrome P450 3A4 (AID 885); note: nearly all actives have a fitted effect of over 65% in size
# Procedure, shortened: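 20nM CYP3A4 + 25uM Luciferin-PPXE (=KM), 200mM KPO4; cpd 10 min RT; NADPH regen, 60 min RT; stop w/ detection buffer, 20 min; luminescence. Normalized to 57 uM ketoconazole.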
# [10] = Confirmation and Secondary Assay for Modulators of Hemoglobin Beta Chain Splicing at IVS2 654 locus (AID 910);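 note: per-well total GFP intensity by laser scanning cytometry after 2-day treatment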
# Procedure, shortened: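 HeLa cells stably carrying EGFP interrupted by mutant beta-globin IVS2-654 intron (CMV-driven) were treated with compound for 2 days at 37C; corrected splicing was scored as total peak GFP intensity per well (488 nm excitation, 500-520 nm emission).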
# [11] = Confirmation and Secondary Assay for Modulators of Hemoglobin Beta Chain Splicing at IVS2 705 locus (AID 930);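 note: HeLa cells stably expressing the EGFP-705 splicing reporter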
# Procedure, shortened: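 Restored EGFP fluorescence after 2-day compound exposure reports splicing correction in IVS2-705 EGFP reporter HeLa cells; positive control was 500 nM splice-blocking PNA oligo. Signal measured as well total peak GFP intensity (488 nm excitation).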
# [12] = qHTS Assay for Lipid Storage Modulators (AID 1519; calls by dose curve); details: Drosophila S3 cells, BODIPY lipid droplet/cell ratio, laser cytometry, cells loaded with oleic acid
# Procedure, shortened: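 Cells seeded at 5,000 per well were treated with compounds over a concentration series and loaded with oleic acid (400 uM, as added). Lipid droplet fluorescence (488 nm excitation, 500-530 nm channel) was read by laser-scanning cytometry and normalized to 20 uM Triacsin C.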
# [13] = Confirmatory screen NINDS Rhodamine qHTS for Zika virus inhibitors (AID 1347161); note: nearly all actives have a fitted effect of over 60% in size; note: potency is the fitted concentration of half-maximal effect;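 for activity change, negative = inhibition: purified Zika NS2B-NS3 protease with linked NS2B cofactor domain and Rhodamine110 peptide substrate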
# Procedure, shortened: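 Rhodamine110-peptide cleavage (1.5 µM substrate) by 25 nM linked NS2B-NS3 enzyme at pH 8.0 (Tris, Tween 20), after 15 min RT preincubation with compounds; 15-min fluorescence change normalized to controls and Hill-fitted.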
# [14] = tested on: Zika virus NS2B-NS3 protease (linked construct); assay: 384 well plate NINDS Rhodamine confirmatory qHTS for Zika virus inhibitors (AID 1347164);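 note: fluorescence from protease cleavage of Ac-LKRR-rhodamine 110 substrate; nearly all actives have a fitted effect of over 65% in size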; note: potency is the fitted concentration of half-maximal effect; for activity change, negative = inhibition: top concentration of the series differs between compounds
# Procedure, shortened: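 Linked protease at a final 5 nM, 30 nM or 60 nM was preincubated ~15 min with compounds, then given 10 microM Ac-LKRR-Rhodamine 110. Fluorescence (ex 485/em 538 nm) after 25 min in the dark at room temperature.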
# [15] = tested on: Zika virus NS2B-NS3 protease (linked construct); assay: Confirmatory screen NINDS AMC qHTS for Zika virus inhibitors (AID 1347152);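 note: AMC fluorescence gain from cleaved Bz-Nle-KRR-AMC substrate over 15 min; top concentration of the series differs between compounds; nearly all actives have a fitted effect of over 70% in size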
# Procedure, shortened: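 Purified NS2B-NS3 protease with NS2B hydrophilic domain linked to NS3 protease domain by flexible linker, 1 nM final in 10 mM Tris-HCl pH 8.0, 0.01% Tween 20. Compounds preincubated 15 min, room temperature; Bz-Nle-KRR-AMC 10 microM (Km 18.3 µM); 15-min fluorescence change, 4-parameter Hill fit.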
# [16] = tested on: Zika virus NS2B-NS3 protease (linked); assay: 384 well plate NINDS AMC confirmatory qHTS for Zika virus inhibitors (AID 1347163); note: nearly all actives have a fitted effect of over 50% in size; note: potency is the fitted concentration of half-maximal effect;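 for activity change, negative = inhibition: linked protease at 5 30 or 60 nM final depending on run; fluorescence of AMC released from Ac-VKTGKR-AMC peptide cleaved by the protease; top concentration of the series differs between compounds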
# Procedure, shortened: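 Linked protease 5/30/60 nM final; cpds up to 1 mM final, ~15 min preinc. Substrate Ac-VKTGKR-AMC 30 microM final. RT, dark, 25 min; FI ex 355/em 460; normalized to no-enzyme/no-inhibitor ctrls.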
# [17] = ZIKV-mCherry secondary qHTS for Zika virus inhibitors (AID 1347158); note: potency is the fitted concentration of half-maximal effect
# Procedure, shortened: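 After overnight seeding at 37 °C, Vero cells receive compound and then ZIKV-mCherry (MOI 1). Following 48-72 h infection, cells are fixed, counterstained with Hoechst, and imaged; percent infected cells is derived from an mCherry intensity cut-off of 450 RFU.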
# Furin (Homo sapiens), sequence (P09958 whole entry, looked up): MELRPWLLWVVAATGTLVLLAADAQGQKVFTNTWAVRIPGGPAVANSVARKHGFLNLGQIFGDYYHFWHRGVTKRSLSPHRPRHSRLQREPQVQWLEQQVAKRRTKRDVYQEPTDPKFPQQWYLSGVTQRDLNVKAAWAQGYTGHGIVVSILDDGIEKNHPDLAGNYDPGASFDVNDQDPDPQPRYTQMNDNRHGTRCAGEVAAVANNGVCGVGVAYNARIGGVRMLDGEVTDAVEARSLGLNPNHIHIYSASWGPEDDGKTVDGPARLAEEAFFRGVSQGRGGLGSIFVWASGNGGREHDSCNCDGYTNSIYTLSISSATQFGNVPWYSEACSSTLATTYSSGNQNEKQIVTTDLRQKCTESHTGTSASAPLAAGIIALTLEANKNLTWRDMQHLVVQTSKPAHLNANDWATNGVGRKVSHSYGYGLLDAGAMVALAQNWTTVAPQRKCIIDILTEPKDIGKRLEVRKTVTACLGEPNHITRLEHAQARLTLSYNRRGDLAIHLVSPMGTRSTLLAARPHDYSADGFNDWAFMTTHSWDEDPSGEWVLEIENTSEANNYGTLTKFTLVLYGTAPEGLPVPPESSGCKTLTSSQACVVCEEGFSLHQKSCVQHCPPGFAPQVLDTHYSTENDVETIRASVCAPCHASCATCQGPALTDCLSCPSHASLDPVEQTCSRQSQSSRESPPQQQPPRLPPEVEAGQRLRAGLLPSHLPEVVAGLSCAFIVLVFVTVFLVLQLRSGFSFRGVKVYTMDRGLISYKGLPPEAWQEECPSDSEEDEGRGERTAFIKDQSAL
# Cytochrome P450 3A4 (Homo sapiens), sequence (P08684 whole entry, looked up): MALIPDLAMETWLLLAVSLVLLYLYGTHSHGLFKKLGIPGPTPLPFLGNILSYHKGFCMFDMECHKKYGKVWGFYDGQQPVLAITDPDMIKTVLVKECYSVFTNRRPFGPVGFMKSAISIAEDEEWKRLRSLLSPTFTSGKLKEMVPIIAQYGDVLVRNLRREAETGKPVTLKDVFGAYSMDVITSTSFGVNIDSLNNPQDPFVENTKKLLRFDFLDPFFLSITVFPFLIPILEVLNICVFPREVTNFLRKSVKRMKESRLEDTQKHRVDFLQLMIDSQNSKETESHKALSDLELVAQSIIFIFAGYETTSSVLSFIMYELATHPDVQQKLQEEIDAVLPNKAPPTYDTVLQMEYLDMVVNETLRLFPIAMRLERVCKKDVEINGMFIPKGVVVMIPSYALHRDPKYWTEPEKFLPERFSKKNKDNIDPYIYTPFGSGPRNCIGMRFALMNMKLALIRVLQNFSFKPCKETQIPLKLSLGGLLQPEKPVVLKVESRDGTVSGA
smiles,measurement,setting,value
Cc1cccc(OCC(=O)Nc2ccc(C(=O)OCc3cc(=O)n4nc(C5CC5)sc4n3)cc2)c1,Potency,[1],inactive
same,Potency,[2],inactive
C=NC(C(=O)N[C@H]1C(=O)N2C1SC(C)(C)C2C(=O)O)c1ccccc1 (some centres undefined),Potency,[3],inactive
same,Potency,[4],26.7 µM (active)
same,Potency,[5],inactive
same,Potency,[6],inactive
same,Potency,[2],inactive
same,Potency,[7],inactive
O=C1C=CC(=O)c2c(O)c(Cl)c(Cl)c(O)c21,Potency,[8],31.6 µM (active)
same,Potency,[9],inactive
same,outcome,[10],inactive
same,outcome,[11],inactive
same,"activity change, negative = inhibition",[12]; at 57.5 µM (top of the series),5.17% (inactive)
same,max response,[12]; measured here: cell count channel max response,0.303%
same,max response,[12]; measured here: lipid channel max response,7.95%
same,Potency,[1],inactive
same,Potency,[13],inactive
same,Potency,[2],inactive
Cc1ccc(-c2nnc(Nc3ccc(O)cc3)c3ccccc23)cc1S(=O)(=O)NC(C)(C)CO,Potency,[1],inactive
same,Potency,[2],inactive
CCC(C)CCCCC(=O)NC(CCNCS(=O)(=O)O)C(=O)NC(C(=O)NC(CCNCS(=O)(=O)O)C(=O)NC1CCNC(=O)C(C(C)O)NC(=O)C(CCNCS(=O)(=O)O)NC(=O)C(CCNCS(=O)(=O)O)NC(=O)C(CC(C)C)NC(=O)C(CC(C)C)NC(=O)C(CCNCS(=O)(=O)O)NC1=O)C(C)O (centres undefined) ({Octanoyl(6-Me)}-[ξDab(CH2SO3H)]T[ξDab(CH2SO3H)][Dab][ξDab(CH2SO3H)]LL[ξDab(CH2SO3H)][ξDab(CH2SO3H)]T; lactam 4-C; configuration not given here),Potency,[1],inactive
same,Potency,[13],12.6 µM (active)
same,Potency,[14],3.55 µM (active)
same,Potency,[2],inactive
CC[C@@H](C(=O)[C@H](C)[C@@H](O)[C@H](C)CCc1ccc(C)c(O)c1C(=O)O)C1O[C@@](CC)(C2CC[C@](O)(CC)[C@H](C)O2)C[C@@H]1C (some centres undefined),Potency,[1],inactive
same,Potency,[13],9.84 µM (active)
same,Potency,[14],31.6 µM (active)
same,Potency,[7],inactive
COc1ccccc1-c1ccnc(N[C@H]2CO[C@H]3[C@@H]2OC[C@@H]3NS(=O)(=O)c2ccc3ccccc3c2)n1,Potency,[15],inactive
same,Potency,[3],inactive
same,Potency,[2],16.5 µM (active)
COc1ccc(NS(=O)(=O)c2ccc(NS(=O)(=O)c3ccc4c(c3)OCCO4)cc2)cc1,Potency,[1],inactive
same,Potency,[16],355 µM (active)
same,Potency,[14],141 µM (active)
CC(Oc1ccccc1)C(=O)Nc1ccc(C(=O)OCc2cc(=O)n3nc(C4CC4)sc3n2)cc1 (centres undefined),Potency,[1],inactive
same,Potency,[16],inactive
same,Potency,[14],inactive
same,Potency,[2],inactive
COc1cc(O)c2c(=O)cc(-c3ccc(OC)c(-c4c(O)cc(O)c5c(=O)cc(-c6ccc(O)cc6)oc45)c3)oc2c1,Potency,[8],inactive
same,Potency,[3],44.1 µM (active)
same,Potency,[17],11.2 µM (active)
same,Potency,[16],35.5 µM (active)
same,Potency,[14],112 µM (active)
same,Potency,[2],16.5 µM (active)
